# Mtb bLac sens: beta-lactam sensitization of Mtb H37Rv. M. tuberculosis H37Rv growth with meropenem, percent inhibition. actives 0.27% (n = 330,000). inhibition, % at 25 µM; call rule not given here;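 note: growth measured after seven days incubation then overnight dye step; 0% = bacteria only wells and 100% = bacteria with antibiotic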
# RecA intein inh: Mtb RecA intein splicing inhibition; inhibition, % (test concentration not listed); P9WHJ3; cell-free RecA intein splicing, fluorescence; actives 0.75% (n = 290,000); in the data active = inhibition above about 30%; inconclusive = no clear call, values can overlap the other calls;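 note: 0% = vehicle wells and 100% = reference inhibitor control wells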
# GDH-TPI counter-1: counter-screen for M. tuberculosis FBA inhibitors: GDH-TPI coupled enzymes; inhibition, % at 4.8 µM; GDH-TPI coupled enzyme counterscreen, NADH absorbance; actives 1.2% (n = 360,000);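 note: 0% = DMSO wells and 100% = wells lacking the enzyme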
# FBA Mtb inh: inhibits M. tuberculosis FBA enzyme | inhibition, % at 1 µM | purified M. tuberculosis FBA, fluorescence read-out | P9WQA3 | AID 588726 | actives 2.3% (n = 360,000); in the data active = inhibition above about 27%;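 note: 0% = vehicle and 100% = reference inhibitor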
# Target sequence (P9WQA3 whole entry, looked up): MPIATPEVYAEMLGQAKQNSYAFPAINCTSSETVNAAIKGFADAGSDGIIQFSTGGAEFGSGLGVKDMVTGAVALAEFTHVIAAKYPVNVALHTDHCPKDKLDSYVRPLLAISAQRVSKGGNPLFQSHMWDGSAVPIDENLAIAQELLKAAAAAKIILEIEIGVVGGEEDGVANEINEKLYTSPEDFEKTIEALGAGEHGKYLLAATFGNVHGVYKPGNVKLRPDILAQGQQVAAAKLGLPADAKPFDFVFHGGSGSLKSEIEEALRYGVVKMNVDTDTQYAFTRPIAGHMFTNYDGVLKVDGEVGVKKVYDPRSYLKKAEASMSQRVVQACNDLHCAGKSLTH
# CCHF vOTU inh: CCHFV vOTU protease inhibition | inhibition, % at 11.5 µM | actives 0.55% (n = 370,000) | AID 651958 | Pep-AMC fluorescence; note: 0% = vehicle wells with enzyme and 100% = no enzyme wells
# Mtb FBA confirm: confirmation of M. tuberculosis fructose-bisphosphate aldolase inhibitors | shares compounds with FBA Mtb inh | purified M. tuberculosis FBA, fluorescence read-out | inhibition, % at 1 µM | actives 78% (n = 5,600) | AID 651616; in the data active = inhibition above about 27%;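 note: 0% = vehicle wells and 100% = reference inhibitor wells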
# GDH-TPI counter-2: GDH-TPI inhibition counter-screen for FBA inhibitors | actives 81% (n = 5,600) | AID 652141 | inhibition, % at 1 µM | shares compounds with FBA Mtb inh | GDH-TPI coupled enzyme counterscreen, fluorescence; in the data active = inhibition above about 10%
# GDH-TPI DR: GDH-TPI dose response counter-screen for Mtb FBA; GDH-TPI coupled enzyme assay, fluorescence, artifact counterscreen; IC50, µM; actives 79% (n = 170); AID 652145; shares compounds with FBA Mtb inh; call rule not given here
# Starred values were filed as active, the others as inactive; ? = inconclusive; / = not tested or not shown; + = active, no number. Hits are enriched below; roughly 4.2% of the tested compounds scored in any of these assays. Cut-off read from the data, not from the text of the source, unless noted: active = inhibition above about 30%; inactive = the rest.
SMILES,Mtb bLac sens,RecA intein inh,GDH-TPI counter-1,FBA Mtb inh,CCHF vOTU inh,Mtb FBA confirm,GDH-TPI counter-2,others
Cc1nc2nc(CCNS(=O)(=O)c3ccc(Cl)cc3)cn2nc1C,-4,-75,4,72*,-97,62*,63*,
CC(=O)N1N=C(c2ccncc2)OC12CCCCCC2,5,-1,7,77*,-23,+,+,
COc1cc(C2Nc3ccc4ncccc4c3C3=C2C(=O)CC(C)(C)C3)cc(OC)c1O (stereo unspecified),-1,-4,15,3,1,/,/,
Cc1cc(=O)oc2cc(OCC(O)CN3CCN(c4ccccc4)CC3)ccc12 (stereo unspecified),-6,-1,25,20,-2,/,/,
CC(=O)c1cccc(OC(=O)C2=CC=CN3CCS(=O)(=O)N=C23)c1,-1,/,12,44*,-24,146*,152*,
O=C(Nc1ccc2c(c1)OCO2)C1Cc2c(-c3ccncc3)ccnc2O1 (stereo unspecified),/,/,14,0,0,/,/,
CCc1cc2c(nc1CC)CCCN2Cc1ccc(Br)cc1,/,/,/,/,-5,/,/,
NC1(C#Cc2ccc3c(=O)c4ccccc4sc3c2)CCCCC1,90,/,4,10,7,/,/,
Cc1ccc(C)c(N(C(=O)c2snc(C(N)=O)c2N)C(C(=O)NCC2CCCO2)c2ccc(C)o2)c1 (stereo unspecified),1,-3,2,37*,-40,54*,48*,
Cc1ccc[n+](CC(=O)Nc2cccc([N+](=O)[O-])c2)c1,1,-1,1,2,-13,/,/,
COc1cc2sc(-c3ccc(S(C)(=O)=O)cc3)c(C(=O)NCCCCO)c2cc1OC,4,/,31*,46*,-50,46*,30*,
COc1ccc2oc(C(=O)OCC(=O)N3CCN(C(C)=O)CC3)c(C)c2c1,2,-3,-1,43*,-15,59*,42*,
COc1ccccc1/C=N/NC(=O)c1ccc2c(c1)OCO2,4,0,28,-5,-4,/,/,
O=C(O)CCC(=O)Nc1nc2nc(-c3ccccc3)cc(-c3ccccc3)n2n1,-21,-2,36*,98*,-23,85*,98*,
O=C(C[C@@H]1C[C@@H]2c3cc(NC(=O)c4ccc5c(c4)OCO5)ccc3O[C@@H]2[C@@H](CO)O1)NCc1cccnc1,/,/,/,/,13,/,/,
O=C(Nc1cccc(F)c1)OC1CC2CC1[C@H]1CCCCN1[C@H]2Cc1ccccc1 (stereo partly specified),/,/,/,/,-2,/,/,
CC(=O)c1ccc(S(=O)(=O)N2CCN(CCOc3ccccc3)CC2)cc1,-4,/,-5,1,-1,/,/,
CCc1nnc(NC(=O)CSc2nnc(-c3ccoc3C)n2-c2cccc(C)c2)s1,0,-1,10,0,13,/,/,
c1ccc(Oc2ccc(-c3ccn[nH]3)cc2)cc1,3,3,-3,-2,-3,/,/,
COC(=O)NN=C1CCC(c2ccccc2)CC1 (stereo unspecified),0,1,-7,4,14,/,/,
COc1ccc(-c2nc3n(c(=O)c2C#N)CCS3)cc1,-4,-2,7,28*,8,32*,28*,
CC(C)c1[nH]nc2c1C(c1ccccc1)N(c1ccccc1)C2=O (stereo unspecified),/,/,/,/,-3,/,/,
Cc1ccc2nc(-c3cccc(N)c3)oc2c1,99,3,13,93*,-43,14,0,GDH-TPI DR=0.95*
CC(=O)Oc1cc2c(s1)CCN(C(C(=O)C1CC1)c1ccccc1F)C2 (stereo unspecified),/,/,/,/,5,/,/,
COC(=O)c1ccc2c(c1)C(C)(C)C(/C=C/c1ccc(OC)c(OC)c1OC)=[N+]2C,-1,2,5,47*,-3,78*,57*,
SMILES,Mtb bLac sens,RecA intein inh,GDH-TPI counter-1,FBA Mtb inh,CCHF vOTU inh,Mtb FBA confirm,GDH-TPI counter-2,others
Nc1c(C(=O)NCC2CCCO2)c2nc3ccccc3nc2n1-c1ccccc1 (stereo unspecified),15,-92,8,108*,-130,87*,73*,
Cc1occc1-c1nnc(SCC(=O)N[C@@H]2CCc3ccccc32)n1-c1ccccc1,/,/,/,/,6,/,/,
COc1ccc(C2NN=C(c3ccc(C)cc3)S2)cc1OC (stereo unspecified),4,-1,8,38*,-16,+,+,
CN(C)C(=O)Oc1ccc(-c2cn3cc(C(F)(F)F)ccc3n2)cc1,2,-3,6,34*,-12,70*,59*,
O=C(Nc1ccc(N2CCOCC2)cc1)C1CCN(S(=O)(=O)c2ccccc2F)CC1,-10,0,3,37*,18,26,19*,
COc1ccc(C(=O)COc2ccc3ccc(=O)oc3c2)c(OC)c1,100,0,13,25,-24,/,/,
N=c1c(C(=O)NCc2ccccc2)cc2c(=O)n3ccccc3nc2n1Cc1ccco1,-3,-263,17,50*,4,88*,78*,
Cn1c(-c2ccc(Cl)nc2)nc2ccccc21,2,1,-1,37*,-14,113*,83*,
Cc1cc(OC(C)C(=O)NCc2ccccn2)c2c(C)cc(=O)oc2c1 (stereo unspecified),-7,0,9,103*,-20,1,-4,
CC(C)C(=O)Nc1cccc(-c2nc3ncccc3o2)c1,1,-2,7,35*,0,158*,125*,
c1cncc(-c2nnc(-c3cccs3)o2)c1,-1,-3,20,51*,-5,70*,47*,
Cc1cccn2c(=O)c3cc(C(=O)N4COCC4(C)C)sc3nc12,1,-23,-8,44*,-33,191*,149*,
CN1CCN(S(=O)(=O)c2ccc(N3CCN(C(c4ccccc4)c4ccccc4)CC3)nc2)CC1,0,-3,4,81*,10,+,173*,
COc1ccc(CN2C(NC(=O)OCc3ccccc3)=NC3=CC(C)(C)n4c(=O)n(-c5ccccc5)c(=O)n4C32)c(OC)c1 (stereo unspecified),/,/,/,/,-4,/,/,
Cc1nn(-c2ccccc2)nc1C(=O)OCC(=O)N1CCC(C)CC1,79,/,-1,28*,-3,94*,77*,
COc1ccc(C2=CCN(C)C(=O)N2c2ccc([N+](=O)[O-])cc2)cc1,/,/,/,/,1,/,/,
O=C(NCCOc1ccccc1)C1=CC=CN2CCS(=O)(=O)N=C12,-2,/,6,8,-16,/,/,
COC(=O)c1cccc(Cn2ccc3ccc(-c4ccc5ccn(C(=O)C6CCC6)c5c4)cc32)c1,/,/,/,/,-7,/,/,
NC(=O)c1ccccc1N/C=C1\CCCCC1=O,-4,-1,3,28*,-3,91*,73*,
COC(=O)[C@H](Cc1ccccc1)NC(=O)[C@H]1O[C@@H](n2cnc3c(=O)[nH]c(N)nc32)[C@H](O)[C@@H]1O,/,/,/,/,2,/,/,
COc1cccc(N2CC(O)=C(c3nc4ccccc4c(=O)[nH]3)C2=N)c1,-5,-6,33*,77*,/,51*,50*,

# Screens as filed in PubChem BioAssay.
